What all share (test): NCI-60 one-dose screen, 48 h (100 = growth as untreated, 0 = no growth, -100 = all killed)
One assay concerns NCI-H23 lung. The note with it: 10 µM unless noted.
Another assay concerns NCI-H226 lung. The conditions noted are these: 10 µM unless noted.
A further assay concerns NCI-H322M lung. The conditions noted are these: 10 µM unless noted.
The next assay deals with HOP-62 NSCLC. The note with it: 10 µM unless noted.
For a further assay, the system named is HOP-92 NSCLC. The note with it: 10 µM.
The subject of the next assay is NCI-H522 lung. The conditions noted are these: 10 µM.
In a further assay the test system is A549/ATCC NSCLC. The note with it: 10 µM unless noted.
The test system of the next assay is 786-0 renal. The note with it: 10 µM unless noted.
The next assay has as its system COLO 205 colon. The conditions noted are these: 10 µM unless noted.
Another assay concerns DU-145 prostate. The note with it: 10 µM unless noted.
A further assay relates to K-562 leukemia. The conditions noted are these: 10 µM unless noted.
Another assay deals with MALME-3M melanoma. The note with it: 10 µM unless noted.
The next assay relates to MDA-MB-231 breast. The conditions noted are these: 10 µM unless noted.
The next assay deals with RXF 393 renal. The note with it: 10 µM unless noted.
Another assay concerns SF-268 CNS. The note with it: 10 µM unless noted.
Another assay deals with SF-295 CNS. The conditions noted are these: 10 µM unless noted.
The test system of the next assay is SF-539 CNS. The conditions noted are these: 10 µM unless noted.
The subject of another assay is UACC-257 melanoma. The conditions noted are these: 10 µM unless noted.
The test system of another assay is M14 melanoma. The note with it: 10 µM unless noted.

The panel holds about 83,000 compounds, 20% with a hit somewhere; the sample as a whole holds those more often.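 Negative percent growth values reflect cell death: -40 means 40% of the cells present at the start died, and -100 means all died.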 Values without a mark were called inactive. Calls of active or inactive are those of the source. The calls were made as follows: active = growth percent below 10; inactive = the rest.

Regarding `CC([C@H]1CCC2C3CCC4C[C@@H](N)CC[C@]4(C)C3CC[C@@]21C)N(C)C` (some centres not stated), the growth in the assay on NCI-H23 lung was 77.1%; with NCI-H226 lung, 112%; in the assay with NCI-H322M lung it was 77.3%; in the assay with HOP-62 NSCLC, 104%; with HOP-92 NSCLC, 53.1%; in the assay with NCI-H522 lung, 102%. Also, the growth in the assay with A549/ATCC NSCLC was 86.1%; in the assay on 786-0 renal it was 71.7%; with COLO 205 colon, 6.07% (active); with DU-145 prostate it was 88.7%; in the assay with K-562 leukemia, 21.2%; with MALME-3M melanoma, 5.88% (active). For the same compound, the growth in the assay on MDA-MB-231 breast is 58%; in the assay on RXF 393 renal it was 24.3%; in the assay on SF-268 CNS, 37.1%; in the assay with SF-295 CNS, 76.6%; in the assay with SF-539 CNS, 13.1%; with UACC-257 melanoma, -7.66% (active). Besides, the growth in the assay with M14 melanoma was -6.67% (active).
In the case of `CCCCCCNC(=O)Oc1ccc(/C(=C(/C)Cc2ccc(OC)cc2)c2ccc(OCCN3CCCCC3)cc2)cc1`, the growth was 90.9% with NCI-H23 lung; 92% in the assay with NCI-H226 lung; 89.5% in the assay on NCI-H322M lung; 91.2% in the assay on HOP-62 NSCLC; 60.5% with HOP-92 NSCLC; 85.6% in the assay on NCI-H522 lung. The growth in the assay with A549/ATCC NSCLC was 77.6%; with 786-0 renal, 78.5%; with COLO 205 colon, 79.4%; in the assay with DU-145 prostate it was 98.9%; with K-562 leukemia it was 36.8%; in the assay with MALME-3M melanoma, 101%. Besides, the growth is 84.5% with MDA-MB-231 breast; 84.4% with RXF 393 renal; 81.9% in the assay on SF-268 CNS; 105% with SF-295 CNS; 91.8% with SF-539 CNS; 88.9% in the assay with UACC-257 melanoma. For the same compound, the growth in the assay on M14 melanoma was 84.6%.
In the case of `CCCC(=O)Nc1ccccc1C(=O)O`, the growth in the assay on NCI-H23 lung is 86.6%; in the assay with NCI-H226 lung, 101%; in the assay on NCI-H322M lung it was 107%; with HOP-62 NSCLC, 96.9%; with HOP-92 NSCLC, 95.7%; with NCI-H522 lung it was 90.7%. Also, the growth in the assay on A549/ATCC NSCLC is 94.3%; with 786-0 renal it was 112%; with COLO 205 colon, 97%; in the assay on DU-145 prostate, 97.6%; in the assay on K-562 leukemia, 104%; in the assay with MALME-3M melanoma, 106%. Further, the growth is 123% in the assay with MDA-MB-231 breast; 93.7% in the assay with RXF 393 renal; 92.4% in the assay with SF-268 CNS; 93.9% in the assay on SF-295 CNS; 102% in the assay on SF-539 CNS; 85.2% with UACC-257 melanoma. Moreover, in the assay with M14 melanoma, the growth was 98.6%.
With `CC(C)CSc1nc(-c2ccc(F)cc2)c(C#N)c(N2CCCCC2)n1`, the growth in the assay on NCI-H23 lung was 83.7%; with NCI-H226 lung it was 90.5%; in the assay with NCI-H322M lung it was 94%; in the assay on HOP-62 NSCLC, 110%; with HOP-92 NSCLC it was 97.5%; in the assay on NCI-H522 lung, 82.6%. Besides, the growth in the assay on A549/ATCC NSCLC is 86.6%; in the assay on 786-0 renal, 90.8%; with COLO 205 colon, 96.2%; with DU-145 prostate, 94.1%; in the assay with K-562 leukemia, 95.8%; in the assay on MALME-3M melanoma, 86.1%. In addition, the growth with MDA-MB-231 breast is 101%; in the assay with RXF 393 renal, 87.7%; with SF-268 CNS, 90.9%; in the assay with SF-295 CNS it was 92.6%; in the assay on SF-539 CNS, 103%; in the assay with UACC-257 melanoma, 100%. Besides, in the assay with M14 melanoma, the growth is 89.8%.
In the case of `C[C@]12C=CC(=O)C=C1[C@@H](F)C[C@@H]1[C@@H]2[C@@H](O)C[C@@]2(C)[C@H]1CC[C@]2(O)C(=O)CO`, the growth in the assay with NCI-H23 lung is 106%; in the assay with NCI-H226 lung it was 90.6%; in the assay on NCI-H322M lung, 113%; in the assay with HOP-62 NSCLC, 104%; in the assay with HOP-92 NSCLC, 57.5%; with NCI-H522 lung it was 118%. The growth with A549/ATCC NSCLC is 63.5%; with 786-0 renal, 108%; with COLO 205 colon, 106%; in the assay on DU-145 prostate it was 95.1%; in the assay with K-562 leukemia, 125%; in the assay on MALME-3M melanoma, 81.8%. The growth was 80.6% in the assay on MDA-MB-231 breast; 126% in the assay on RXF 393 renal; 96.9% in the assay on SF-268 CNS; 123% in the assay on SF-295 CNS; 96.1% in the assay with SF-539 CNS; 96.1% in the assay with UACC-257 melanoma. In addition, in the assay with M14 melanoma, the growth is 92.5%.
For `CN1C(=O)C(=Cc2coc3ccc(Br)cc3c2=O)C(=O)N(C)C1=O`, the growth in the assay with NCI-H23 lung is 94.5%; in the assay with NCI-H226 lung, 97.2%; in the assay with NCI-H322M lung, 124%; in the assay with HOP-62 NSCLC, 94.5%; in the assay with HOP-92 NSCLC, 81.3%; in the assay on NCI-H522 lung it was 95%. Besides, the growth with A549/ATCC NSCLC was 97.8%; in the assay with 786-0 renal it was 112%; in the assay on COLO 205 colon it was 106%; in the assay with DU-145 prostate, 103%; in the assay with K-562 leukemia, 127%; in the assay on MALME-3M melanoma it was 139%. In addition, the growth with MDA-MB-231 breast is 97.6%; with RXF 393 renal it was 93.6%; in the assay on SF-268 CNS, 97.6%; with SF-295 CNS it was 120%; with SF-539 CNS, 100%; with UACC-257 melanoma it was 101%. The growth with M14 melanoma was 99.8%.
On to `COc1ccc(-c2nc(SCC(C)C)nc(Nc3ccc(C)cc3)c2C#N)cc1`, for which the growth with NCI-H23 lung is 73.9%; in the assay with NCI-H226 lung it was 65.6%; in the assay with NCI-H322M lung, 52.9%; in the assay with HOP-62 NSCLC, 88.5%; with HOP-92 NSCLC, 73.9%; with NCI-H522 lung it was 81.4%. Further, the growth is 52.6% in the assay on A549/ATCC NSCLC; 24.4% with 786-0 renal; 46.6% in the assay with COLO 205 colon; 85.9% with DU-145 prostate; 68.8% with K-562 leukemia; 74.3% in the assay on MALME-3M melanoma. The growth was 68.4% in the assay with MDA-MB-231 breast; 88.2% with RXF 393 renal; 85.3% in the assay on SF-268 CNS; 64.4% with SF-295 CNS; 63.5% in the assay on SF-539 CNS; 103% with UACC-257 melanoma. Besides, the growth in the assay with M14 melanoma was 88.8%.
Consider `CC1=C(C)C[C@]2(C(=O)O[C@H]3CCCC[C@@H]32)[S@](=O)C1`, for which the growth was 97.9% with NCI-H23 lung; 109% with NCI-H226 lung; 106% in the assay with NCI-H322M lung; 106% in the assay on HOP-62 NSCLC; 105% in the assay on HOP-92 NSCLC; 82.9% with NCI-H522 lung. The growth in the assay with A549/ATCC NSCLC is 96.5%; in the assay with 786-0 renal, 102%; in the assay with COLO 205 colon, 108%; with DU-145 prostate, 107%; with K-562 leukemia, 102%; in the assay on MALME-3M melanoma it was 110%. For the same compound, the growth is 125% with MDA-MB-231 breast; 112% in the assay on RXF 393 renal; 96.4% with SF-268 CNS; 106% in the assay on SF-295 CNS; 114% in the assay on SF-539 CNS; 97.7% in the assay with UACC-257 melanoma. Moreover, the growth in the assay on M14 melanoma is 103%.

These data come from PubChem BioAssay (NCI).
